# NOMO-1 viab – STK33 inhibitor candidate reducing NOMO-1 cell viability; NOMO-1 AML viability, CellTiter-Glo luminescence, 72 h; inhibition, % (no concentration beside the values); 37,000 compounds, 7.5% hits; AID 2330; in the data active = inhibition above about 80%; inconclusive = no clear call, values can overlap the other calls
# Shh pathway inh – blocks Sonic Hedgehog signaling | Shh-LIGHT2 Gli-luciferase reporter, 30 h | inhibition, % (test concentration not listed) | 22,000 compounds, 2.1% hits;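 active = mean inhibition across valid replicates above about 65%, limit read from the data; inconclusive = mean under the limit, yet half or more replicates past it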;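 also: pathway switched on by Shh-conditioned medium diluted 1 in 25 in low serum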
# MITF inhib – blocks MITF activity; TRPM1 promoter luciferase, luminescence, 24 h; 37,000 compounds, 0.28% hits; inhibition, % (no concentration beside the values); in the data active = inhibition above about 85%; inconclusive = no clear call, values can overlap the other calls; inactive = below about 68%;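 also: human melanocyte line stably carrying TRPM1 promoter luciferase reporter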
# Numbers without * were called inactive; u = inconclusive; x = not tested or not shown. Only some compounds are listed: those with a hit (about 7.8% of all), similar ones and a draw of the others.
SMILES,NOMO-1 viab,Shh pathway inh,MITF inhib
Cc1ccc(S(=O)(=O)N(C)C[C@@H]2Oc3ccc(NC(=O)Nc4ccc5c(c4)OCO5)cc3C(=O)N([C@@H](C)CO)C[C@H]2C)cc1,29.1,x,-27.8
C[C@H]1CN([C@@H](C)CO)C(=O)c2cc(NC(=O)Nc3ccc(C(F)(F)F)cc3)ccc2O[C@H]1CN(C)C(=O)Nc1ccc(C(F)(F)F)cc1,119.6*,31.5,40.7
Cc1ccc(S(=O)(=O)Nc2ccc3c(c2)CC(=O)N([C@H](C)CO)C[C@@H](C)[C@H](CN(C)Cc2ccccc2)O3)cc1,4.9,22.6,1.2
COc1ccc(S(=O)(=O)N(C)CC(=O)Nc2ccc(C(N)=O)cc2)cc1,-1.1,x,-13.8
Cc1ccnc(NC(c2ccc([N+](=O)[O-])cc2)c2ccc3ccc(C)nc3c2O)c1 (configuration not stated),118.4*,x,62.9
C[C@@H]1CCCCO[C@H](CN(C)Cc2ccncc2)[C@@H](C)CN([C@H](C)CO)C(=O)c2cc(NC(=O)Nc3cccc4ccccc34)ccc2O1,31.4,x,-8.6
Cc1ccc(S(=O)(=O)Nc2ccc3c(c2)C(=O)N([C@H](C)CO)C[C@H](C)[C@@H](CN(C)S(=O)(=O)c2ccc(C)cc2)OCCCC[C@@H](C)O3)cc1,60.7,18.6,8.9
COc1ccc(S(=O)(=O)Nc2ccc3c(c2)C(=O)N([C@H](C)CO)C[C@H](C)[C@@H](CN(C)Cc2ccc(C(=O)O)cc2)OCCCC[C@@H](C)O3)cc1,-6.7,x,-23.9
CS(=O)(=O)N(CC(=O)Nc1ccc2c(c1)OCCO2)C1CCCCC1,-0.2,x,-9.3
C[C@@H]1CN([C@H](C)CO)C(=O)Cc2cc(NS(=O)(=O)c3ccc(Cl)cc3)ccc2O[C@H]1CN(C)Cc1ccc(Cl)c(Cl)c1,104.6*,27.7,17.6
CCc1ccc(O)c(NC(=S)NC(=O)COc2ccc(C)cc2C)c1,119.6*,x,46.6
C[C@@H]1CN([C@@H](C)CO)C(=O)c2cccc(NC(=O)Nc3ccc4c(c3)OCO4)c2O[C@H]1CN(C)CC1CCCCC1,83.5*,-18.8,12.4
COC(=O)c1cc(O)cc(O)c1C(=O)c1c(O)cc(C)cc1O,3.0,-11.1,-5.2
Cc1ccc(CCC(=O)Nc2cc(C(F)(F)F)ccc2Cl)o1,-3.1,x,-8.7
COc1ccc(S(=O)(=O)Nc2ccc3c(c2)CC(=O)N([C@H](C)CO)C[C@@H](C)[C@H](CN(C)Cc2ccc(C(F)(F)F)cc2)O3)cc1,u,-0.9,-22.7
C[C@@H]1CN([C@H](C)CO)C(=O)c2cccc(NC(=O)Nc3ccc(C(F)(F)F)cc3)c2O[C@@H]1CN(C)Cc1ccccc1,74.8,35.0,-9.3
Cc1ccc(S(=O)(=O)Nc2cccc3c2O[C@@H](CN(C)C(=O)NC2CCCCC2)[C@@H](C)CN([C@H](C)CO)C3=O)cc1,100.4*,u,11.6
C[C@@H]1CN([C@H](C)CO)C(=O)Cc2cc(NS(=O)(=O)c3ccccc3)ccc2O[C@H]1CN(C)Cc1ccccc1,20.3,16.8,1.9
C[C@@H]1CN([C@H](C)CO)C(=O)c2cccc(NC(=O)Nc3ccc(C(F)(F)F)cc3)c2O[C@@H]1CN(C)Cc1ccc(C(F)(F)F)cc1,111.3*,32.5,5.6
COc1c(O[C@@H]2O[C@H](C(=O)O)[C@@H](O)[C@H](O)[C@H]2O)cc(O)c2c(=O)cc(-c3ccccc3)oc12,56.0,-3.6,-55.0
O=C(Oc1ccc2cc(OC(=O)c3ccccc3)ccc2c1)c1ccccc1,-3.2,x,-19.5
c1ccc(CN(CCN(Cc2ccccn2)Cc2ccccn2)Cc2ccccn2)nc1,98.4*,-180.7,88.1*
CS(=NC(=O)Nc1ccc(Cl)cc1)c1sc(Cl)c2c1C(=O)CCC2 (configuration not stated),116.1*,52.7,3.1
COc1ccc(S(=O)(=O)Nc2ccc3c(c2)CC(=O)N([C@@H](C)CO)C[C@H](C)[C@H](CN(C)Cc2ccc(C(F)(F)F)cc2)O3)cc1,108.3*,44.2,30.8
Cc1noc(C)c1S(=O)(=O)Nc1ccc2c(c1)C(=O)N([C@@H](C)CO)C[C@@H](C)[C@H](CN(C)C(=O)NC(C)C)O2,33.0,x,8.1
SMILES,NOMO-1 viab,Shh pathway inh,MITF inhib
C[C@@H]1CN([C@@H](C)CO)C(=O)c2cccc(NC(=O)Nc3ccc4c(c3)OCO4)c2O[C@H]1CN(C)Cc1ccccc1,106.6*,15.2,34.5
COc1ccc(NC(=O)Nc2ccc3c(c2)CC(=O)N([C@H](C)CO)C[C@H](C)[C@H](CN(C)Cc2ccc(C(F)(F)F)cc2)O3)cc1,60.5,-47.0,2.5
C[C@@H]1CN([C@H](C)CO)C(=O)c2cccc(NC(=O)NC3CCCCC3)c2O[C@@H]1CN(C)Cc1ccc(Oc2ccccc2)cc1,59.9,7.1,1.5
C[C@@H]1CN([C@H](C)CO)C(=O)c2cccc(NC(=O)Nc3ccc(C(F)(F)F)cc3)c2O[C@@H]1CN(C)Cc1ccc(-c2ccccc2)cc1,u,-38.9,-1.9
C[C@H](CO)N1C[C@H](C)[C@@H](CN(C)S(=O)(=O)c2ccccc2)Oc2c(NS(=O)(=O)c3ccc(F)cc3)cccc2C1=O,-6.1,-16.5,6.9
C[C@@H]1CCCCO[C@@H](CN(C)Cc2ccncc2)[C@@H](C)CN([C@H](C)CO)C(=O)c2cc(NS(=O)(=O)c3ccc(Cl)cc3)ccc2O1,17.3,x,-14.8
Cc1nn(CC(=O)Nc2cccc(C(F)(F)F)c2)c(C)c1[N+](=O)[O-],12.2,x,-10.4
COc1ccc(S(=O)(=O)Nc2ccc3c(c2)CC(=O)N([C@@H](C)CO)C[C@@H](C)[C@@H](CN(C)Cc2ccc(C(F)(F)F)cc2)O3)cc1,94.8*,-5.6,37.1
Cc1ccccc1NC(=O)CN(c1ccc(Cl)c(Cl)c1)S(C)(=O)=O,25.8,x,5.7
Cc1noc(C)c1NC(=O)Nc1ccc2c(c1)C(=O)N([C@H](C)CO)C[C@@H](C)[C@H](CN(C)Cc1ccc(C(F)(F)F)cc1)O2,-12.5,x,-4.6
COc1ccc(NC(=O)CSc2nnc(C)c(=O)[nH]2)cc1Cl,7.0,x,-8.3
COc1ccc(S(=O)(=O)N(C)C[C@@H]2Oc3ccc(NC(=O)Nc4ccc5c(c4)OCO5)cc3CC(=O)N([C@@H](C)CO)C[C@@H]2C)cc1,64.6,-10.6,43.3
C[C@@H]1CCCCO[C@@H](CN(C)S(C)(=O)=O)[C@@H](C)CN([C@H](C)CO)C(=O)c2cc(NS(=O)(=O)c3ccc(F)cc3)ccc2O1,15.2,74.4*,0.7
COc1ccc(C(C)C)cc1S(=O)(=O)n1cnc2ccccc21,122.6*,x,21.0
C=C1C(=O)O[C@H]2[C@H]1[C@@H](OC(=O)C(C)(O)C(C)Cl)C(OC(C)=O)/C(C(=O)OC)=C\CC[C@@]1(C)O[C@H]21 (some centres not stated),119.5*,73.0*,-9.5
C[C@H]1CN([C@@H](C)CO)C(=O)c2cccc(NC(=O)NC3CCCCC3)c2O[C@H]1CN(C)Cc1ccccc1,12.7,-7.1,29.9
Cc1c(-n2c(/C=C\c3ccc([N+](=O)[O-])o3)nc3ccccc3c2=O)c(=O)n(-c2ccccc2)n1C,114.6*,x,43.2
C[C@H]1CN([C@@H](C)CO)C(=O)Cc2cc(NC(=O)CCN3CCOCC3)ccc2O[C@@H]1CN(C)CC1CCCCC1,-11.1,u,2.9
C[C@H]1[C@H](C)CC[C@]2(C(=O)O)CC[C@]3(C(=O)O)C(=CCC4[C@@]5(C)CC[C@H](O[C@@H]6O[C@@H](C)[C@H](O)[C@@H](O)[C@H]6O)C(C)(C)C5CC[C@]43C)[C@H]12 (some centres not stated),17.0,-2.9,1.6
C[C@@H]1CN([C@@H](C)CO)C(=O)c2cc(NC(=O)Nc3ccc4c(c3)OCO4)ccc2O[C@@H]1CN(C)Cc1ccc2c(c1)OCO2,28.2,21.0,-19.5
C=CCc1cccc2cc(C(=O)NCCN3CCOCC3)c(=O)oc12,32.3,x,0.9
